TEAD-YAP block: TEAD-YAP interaction inhibition; HEK-TIYL cells, TEAD-Gal4/YAP UAS-luciferase luminescence; inhibition, % at 9.12 µM; actives 1.4% (n = 640,000); AID 1259422; in the data active = inhibition above about 32%;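 note: 0% = median of test compound wells and 100% = reference inhibitor wells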
FBW7 act: human FBW7 E3 ligase activation, primary screen. Q969H0. AlphaScreen FBW7–phospho-cyclin E peptide binding, activator screen. normalized activity (activation), % at 26.1 µM. actives 0.13% (n = 650,000). AID 1259310; in the data active = normalized activity above about 1.9%;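 note: purified mutant Fbw7 with reduced substrate affinity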
MITF primary: human MITF inhibition, primary screen; O75030; AlphaScreen MITF homodimerization, bead proximity signal; inhibition, % at 2.6 µM; actives 0.91% (n = 650,000); in the data active = inhibition above about 50%;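 note: 0% = vehicle wells with protein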
Target sequence (O75030 whole entry, looked up): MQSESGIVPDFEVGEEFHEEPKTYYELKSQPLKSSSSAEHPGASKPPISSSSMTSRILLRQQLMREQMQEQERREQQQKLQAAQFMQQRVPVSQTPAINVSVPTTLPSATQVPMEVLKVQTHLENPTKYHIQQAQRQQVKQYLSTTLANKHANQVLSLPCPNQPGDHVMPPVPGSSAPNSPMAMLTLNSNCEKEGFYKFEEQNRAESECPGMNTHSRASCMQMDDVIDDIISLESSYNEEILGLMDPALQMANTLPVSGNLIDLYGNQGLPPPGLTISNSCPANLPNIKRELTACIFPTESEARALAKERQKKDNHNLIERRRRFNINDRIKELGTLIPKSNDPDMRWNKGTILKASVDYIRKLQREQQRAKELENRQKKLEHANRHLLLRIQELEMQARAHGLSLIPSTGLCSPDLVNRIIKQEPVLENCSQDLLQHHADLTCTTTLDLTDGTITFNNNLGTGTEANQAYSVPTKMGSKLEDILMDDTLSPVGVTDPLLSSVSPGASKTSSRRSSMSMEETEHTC
GPR151 ag: human GPR151 activation. PathHunter beta-arrestin GPR151 cells, luminescence. activation, % at 11.2 µM. actives 1% (n = 650,000); in the data active = activation above about 4.9%;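 note: 0% = median of compound wells and 100% = cells with positive control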
MITF confirm: human MITF inhibition, confirmation; AlphaScreen MITF homodimerization, biotin/His-MITF beads; actives 16% (n = 4,700); inhibition, % at 2.6 µM; shares compounds with MITF primary;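 active = inhibition above a cutoff derived from the DMSO control wells, cut at about 28% in these data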;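 note: 0% = MITF dimer wells with DMSO only; inhibitors lower the bead chemiluminescence by keeping MITF from dimerizing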
AlphaScreen DR: optically interferes with AlphaScreen signal in dose response | shares compounds with MITF primary | AlphaScreen optical interference counterscreen, cell-free | IC50, µM | actives 6% (n = 480) | AID 1259373; call rule not given here
AlphaScreen intf2: counter-screen: compounds optically interfering with AlphaScreen | AID 1259376 | actives 7.6% (n = 4,700) | inhibition, % at 2.6 µM | shares compounds with MITF primary | LysRS AlphaScreen counterscreen, signal interference, triplicate;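 active = inhibition above a cutoff derived from the DMSO control wells, cut at about 30% in these data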
Numbers without * were called inactive; . = no result shown; ! = not confirmed by another sample. Hits are enriched below; roughly 3.5% of the tested compounds scored in any of these assays.

SMILES	TEAD-YAP block	FBW7 act	MITF primary	GPR151 ag	MITF confirm	AlphaScreen intf2	others
Cc1c(NC(=S)NC(=O)C2=COCCO2)c(=O)n(-c2ccccc2)n1C	7.8	-0.1	8.9	-0.6	.	.
COc1ccc(C2SCCN2S(=O)(=O)c2ccc(NC(C)=O)cc2)cc1 (centres undefined)	14.2	0.6	12.8	2.8	.	.
COc1ccc(C(=O)n2nc(N)c3cc4ccc(C)cc4nc32)cc1OC	-9.5	0.0	-3.8	0.2	.	.
Cn1ncc2c(N3CCN(C(c4ccccc4)c4ccc(Cl)cc4)CC3)ncnc21 (centres undefined)	10.9	0.2	5.4	1.8	.	.
NS(=O)(=O)c1ccc(N=Cc2ccc(OC(=O)c3ccccn3)cc2)cc1	-10.1	-0.2	55.3*	-1.6	17.1	44.9*
Cc1ccc(C)c(NC(=O)C(NC(=O)OCc2ccccc2)C(C)C)c1 (centres undefined)	10.0	0.1	3.8	-0.7	.	.
CCOC(=O)c1c(NC(NC(=O)c2ccc(Cl)cc2)C(=O)c2ccccc2)sc(C(C)=O)c1C (centres undefined)	-5.7	-0.1	-13.8	-0.7	.	.
CCOC(=O)OC[C@H]1O[C@H](c2ccccc2)C=C[C@@H]1Oc1ccc(F)cc1C	.	-0.1	-15.1	-1.6	.	.
COC(=O)C(C)CN1CCN(C)CC1 (centres undefined)	-3.2	-0.2	59.7*	0.1	-22.9	-6.4
COCCCNC(=O)/C(C#N)=C/c1ccc(-c2ccc(C(=O)O)c(Cl)c2)o1	2.3	-0.1	63.5*	1.7	66.7*	-4.1	AlphaScreen DR=>6.48
Cc1ccccc1CN1CCN(CC2CC=CCC2)CC1 (centres undefined)	-9.3	0.0	68.0*	-1.8	-2.6	16.9
Cc1nc(C)n(-c2ccc(Nc3nccc(-c4cc(F)cc(-c5cn[nH]c5)c4)n3)cc2)n1	-3.6	-0.2	6.6	0.6	.	.
CC(C)SC(=N)N	.	0.1	-2.3	1.1	.	.
COc1cccc(CN2CCN(Cc3cccc(C)c3)CC2)c1OC	1.0	-0.2	76.3*	0.9	2.2	7.3
COc1ccc(OC)c(CN2CCN(C(=O)CCC3CCCC3)CC2)c1	-10.2	-0.1	52.2*	1.7	-3.8	-6.1
Cc1ccccc1-n1c(=O)c2ccccc2n(Cc2cc(=O)n3ccccc3n2)c1=O	-6.5	-0.1	-8.5	-0.7	.	.
CC(=O)c1ccc(NC(=O)NNC(=O)c2ccccn2)cc1	-44.2	-0.8	23.3	0.3	.	.
Cc1ccc(/C=C2/NC(=O)N(Cc3ccc(F)cc3)C2=O)o1	-1.1	-0.2	-3.1	-0.6	.	.
O=C(CN1CCSCC1)N/N=C/c1cccc(C(F)(F)F)c1	-2.3	0.6	56.1*	-1.4	7.6	5.6
COc1cccc(CN2CCN(Cc3cccc(Cl)c3)CC2)c1OC	8.2	0.2	73.1*	0.8	3.6	14.6
NCCNCCNCCN	3.2	-0.2	90.9*	0.1	70.2*	100.4*
CCOc1cc(C#N)ccc1OCc1nc(-c2ccc(C)cc2)no1	6.9	0.3	-13.5	-0.3	.	.
O=C1CCCCC1CNc1cccc(C(F)(F)F)c1 (centres undefined)	4.2	0.0	74.2*	-1.0	3.8	17.5
Cc1nn(C)c(C)c1CCC(=O)N1CCN(c2ncccn2)CC1	-1.7	-0.1	71.9*	-0.8	9.2	13.9
Cc1cc(C)c(OCCOCCN2CCN(C)CC2)c(Cl)c1	-3.3	-0.1	67.2*	1.5	20.4	16.3
SMILES	TEAD-YAP block	FBW7 act	MITF primary	GPR151 ag	MITF confirm	AlphaScreen intf2	others
Cc1ccc(C(=O)Nc2c3c(nn2-c2ccccc2C)CSC3)cc1	1.8	0.0	71.1*	0.7	11.1	16.1
COc1ccccc1CNC(=O)c1ncoc1-c1ccccc1C(F)(F)F	-2.8	0.3	-2.2	-1.1	.	.
CCC1CN(CCC(=O)NCCCn2ccnc2)Cc2ccc(Cl)cc2O1 (centres undefined)	-2.7	0.7	9.1	-1.4	.	.
CN(C)CCN(C)Cc1ccccc1[N+](=O)[O-]	-2.1	-0.1	76.1*	-1.0	10.3	17.1
C/C=C/c1ccc(OCCN2CC(C)OC(C)C2)c(OC)c1 (centres undefined)	10.7	-0.2	64.3*	-2.6	-2.6	5.6
Cc1ccc(Br)c(NS(=O)(=O)c2cccc(C(=O)O)c2)c1	3.3	0.6	8.9	0.3	.	.
O=C(N/C(=C/c1ccccc1)C(=O)N1CCCCCCC1)c1ccccc1	4.4	0.3	6.5	0.5	.	.
Cc1cc(C)cc(-n2cnc3cc(C(=O)NCc4ccc5c(c4)OCO5)ccc32)c1	-3.1	0.0	-15.8	-1.1	.	.
O=C1c2ccccc2CN1c1ccccc1	-45.8	-0.1	1.1	-4.9	.	.
COc1ccc(N(C(=O)COc2ccc(Br)cc2)S(=O)(=O)c2ccc(C)cc2)cc1	-12.8	1.1	62.5*	0.5	-2.5	11.9
Fc1ccc(-c2cc(N3CCN(c4ccccn4)CC3)nc(-c3cccnc3)n2)cc1	6.1	0.0	73.2*	0.6	15.1	15.5
CC1CCCC(NC(=O)Cn2c(=S)[nH]c3ccccc3c2=O)C1C (centres undefined)	-5.7	0.2	-3.0	1.2	.	.
COc1ccc2c(c1)c(-c1csc(N)n1)c(C)n2C	1.4	-0.1	15.8	-1.0	.	.
COc1cccc(CN2CCCC(C(=O)NN)C2)c1OC (centres undefined)	27.4	-0.2	55.0*	-0.3	-7.1	-2.3
O=C(Nc1cccnc1)c1ccc(COc2cccc3ccccc23)cc1	-6.0	0.0	22.5	-2.7	.	.
C=CC(=O)Oc1ccc(N2Cc3ccccc3C2=O)cc1	14.4	-0.1	0.4	-4.4	.	.
COC(=O)c1ccc(CN2CCN(Cc3nc4ccccc4n3Cc3ccccc3)CC2)o1	-12.0	-0.7	67.2*	-0.2	10.6	26.6
COCCNCCOCCOc1c(C)cc(C)cc1Cl	5.8	-0.1	53.4*	-0.4	3.6	12.3
O=S(=O)(O)CCNC1CCCCC1	-1.2	0.5	8.9	-0.6	.	.
CCOc1ccc(N(CCC#N)S(=O)(=O)c2ccc(Cl)cc2)cc1	2.0	0.2	11.5	0.3	.	.
CC(C)(C)C(=O)CN1C(=O)COc2ccccc21	-21.4	-0.4	67.0*	3.1	11.5	8.2
O=C(CN1CCOCC1)Nc1ccccc1N1CCOCC1	7.1	0.1	87.1*	2.0	15.5	17.0
O=C(Nc1ccccc1I)c1cccc(Br)c1	-3.3	0.5	13.1	-0.2	.	.
COc1ccc(Cn2c(O)c(/C=C3\C=CC=N3)c(=O)[nH]c2=O)cc1	3.2	-0.1	17.7	1.5	.	.
CC(=O)c1sc2nc(-c3cccs3)ccc2c1N	-28.1	0.2	50.8*	-0.9	10.3	11.5
Cc1ccccc1CN1CCN(Cc2ccco2)CC1	-10.3	-0.1	71.9*	0.0	8.5	6.2
COc1cc(/C=N\NC(=O)CN2CCN(C)CC2)cc(OC)c1	6.7	0.1	55.9*	0.5	-0.1	-2.9
